Measurements as given in ChEMBL document CHEMBL1157539, “Thousands of chemical starting points for antimalarial lead identification” (Nature, 2010).

test system: Plasmodium falciparum; test: GSK_TCMDC: Inhibition of Plasmodium falciparum Dd2 in whole red blood cells, using parasite LDH activity as an index of growth. Test compounds present at 2uM; assay type: functional

Row | SMILES | Inhibition [%]
1 | Cc1ccc2nc(-c3ccc(/C=C/C(=O)NC4CCN(Cc5ccccc5)CC4)cc3)[nH]c2c1C | 92
2 | Cc1[nH]c(C)c(-c2ccc(Br)cc2)c(=O)c1Cl | 77
3 | O=C(O)C(F)(F)F.S=C(Nc1cccc(Cl)c1)NC1CCN(c2ccnc3cc(Cl)ccc23)C1 (stereo not given) | 89
4 | COc1ccc(NC(=O)c2ccc(Br)c(C)c2)cc1N1CCN(CCCCc2ccccc2)CC1.O=C(O)C(=O)O | 17
5 | CCNc1cc(C)nc(Nc2ccc(C)cc2)n1 | 85
6 | O=C(O)C(F)(F)F.c1cc(CNCC2CCN(CC3CCCCC3)CC2)cc(-n2ccnc2)c1 | 99
7 | CO/C(=C\C=C\c1cc2cc(Cl)c(Cl)cc2[nH]1)C(=O)NCCCNCCN(C)c1ccccc1 | 55
8 | Cc1n[nH]c2ccc(-c3cc(OC[C@@H](N)Cc4ccccc4)cnc3-c3cc4ccccc4s3)cc12.O=C(O)C(F)(F)F | 68
9 | CN1CCCc2ccc(NC(=O)Nc3ccc(-c4ccccc4)cc3)cc2C1 | 47
10 | CC(CNC(=O)[C@H]1CNCCN1C(=O)CCCc1ccccc1)c1ccccc1.O=C(O)C(F)(F)F (stereo not given in full) | 1
11 | O=C(NCCc1ccc(F)cc1)c1ccc(N2CCN(c3ccncc3)CC2)nc1.O=C(O)C(F)(F)F | 3
12 | O=C(/C=C/c1ccc(Cl)c(Cl)c1)NCCCCCN1CCC(c2c[nH]c3c(-c4ccccc4)cccc23)CC1 | 40
13 | Brc1ccc(C=NNc2nc3ccccc3[nH]2)cc1 | 90
14 | Cc1cc(N(C)C)nc(Nc2ccc(NC(=O)Nc3ccccc3)cc2)n1 | 100
15 | COc1cc(C(=O)N2CCOC(CCN3CCC(c4ccc(Cl)cc4)CC3)(c3ccc(Cl)c(Cl)c3)C2)cc(OC)c1OC (stereo not given) | 80
16 | O=C(Nc1ccc(OC(F)(F)F)cc1)NC1CCN(c2ccnc3ccccc23)C1.O=C(O)C(F)(F)F (stereo not given) | 89
17 | Cl.Cn1ncc2c3c(CCN4CCC(NCc5cc6c(cn5)OCCO6)CC4)c(Cl)cnc3ccc21 | 34
18 | COc1ccc(CSC2CCCCC23NC(=S)NC3=S)cc1 (stereo not given) | 0
19 | Br.CC1(C)NC(N)=NC(=N)N1OCCCOc1cccc2ccccc12 | 86
20 | CCCCn1c(-c2ccco2)nc2c(c(=O)c3ccccc3n2C)c1=O | 64

Row | SMILES | Inhibition [%]
21 | COc1ccc(CNC2Cc3ccccc3C2)cc1-c1ccc(S(=O)(=O)NCCN2CCCC2)s1.O=C(O)C(F)(F)F | 100
22 | COc1cc2nc(NCCc3ccccc3)nc(NCc3cc(C)no3)c2cc1OC | 100
23 | COc1ccc(NC(=O)Nc2ccc(-c3ccncc3)c(Cl)c2)cc1N1CCN(C)CC1 | 62
24 | CN1CCN(c2ncnc3ccc(NC(=O)Nc4ccc(Cl)c(Cl)c4)cc23)CC1 | 89
25 | O=S(=O)(c1cccc(Cl)c1F)N(CCC(O)(C(F)(F)F)C(F)(F)F)Cc1cccc(O)c1 | 86
26 | COc1ccc(-n2ncc(C(=O)N3CCC4(C3)C(=O)N(c3ccccc3)c3ccccc34)c2C)cc1 (stereo not given) | 91
27 | CN(C)CCOc1cc(NC(=O)c2ccc(-c3ccc(Cl)cc3Cl)cc2)ccc1-c1ccccc1 | 26
28 | Cc1ccc2c(Cl)c(C(=O)N3CCCc4ccccc43)sc2c1 | 15
29 | Cc1nc(C)c(CC(=O)Nc2cccc(-c3cccc(-c4nc5cccc(C)c5[nH]4)c3)c2)s1 | 35
30 | CN(CCC(O)c1ccc(Cl)c(Cl)c1)CC1CC1C(=O)c1ccccc1 (stereo not given) | 96
31 | O=C(O)c1ccc(NC(=O)C2CC(=O)N(Cc3ccc(Cl)cc3)C(=Nc3ccc(Cl)cc3)S2)cc1 (stereo not given) | 95
32 | CC(=O)c1sc2ccccc2c1O | 0
33 | Cc1ccc(CN2CCCN(Cc3cccc(NC(=O)c4cc5ccccc5s4)c3)CC2)cc1.O=C(O)C(F)(F)F | 28
34 | CNC(=O)CC(=O)NCCc1ccc(Cl)cc1 | 1
35 | COc1cc(Cc2cnc(N)nc2N)ccc1OCc1ccc(-c2csnn2)cc1 | 0
36 | COc1ccc(C(=O)CCC(=O)N(Cc2ccc(-c3ccc(CNCCc4ccc(S(C)(=O)=O)cc4)cn3)cc2)C2CCN(Cc3ccccc3)CC2)cc1F.O=C(O)C(F)(F)F | 72
37 | COc1ccc2c(ccc3c2ncc2c(=O)n(-c4ccccc4)[nH]c23)c1 | 92
38 | CCNc1cc(C)nc(Nc2ccc(NC(=O)c3ccccc3)cc2)n1 | 63
39 | COc1ccc(Nc2nccc(NCCNC(=O)c3cc4ccccc4s3)n2)cc1 | 7
40 | Cn1nccc1C(=O)NCCNCc1cccc(-c2ccc(-c3nc4cc(C(F)(F)F)ccc4[nH]3)cc2)c1.O=C(O)C(F)(F)F | 98
